Assay results reported in PubChem BioAssay (NCATS).
“And” between values parts separate entries of the source, which are not always exact repeats. Equal entries are not always repeated. Inconclusive results are not listed. A number with no mark means an inactive call. The source made the active and inactive calls. The call rests on the fitted dose curve; in most records, active means well fitted cell-killing curve with a large enough effect; inconclusive means small, poorly fitted or top-dose-only effect, or effect the other way; inactive means no such curve, though single readings can be large or run the other way.

assay: Viability qHTS for spleen associated tyrosine kinase inhibitor (SYKi) drug resistant MV4-11 cells (AID 1963824); settings: SYKi-resistant MV4-11 viability, CellTiter-Glo, 72 h; series mostly up to 45 µM; viability, % of control: at the top concentration; further: nearly all actives have a fitted effect of over 35% in size
How it was run: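 CellTiter-Glo luminescence, read 10 min after reagent addition, reports viability after a 72 hr compound exposure. Cells are an MV4-11 line made resistant to SYK inhibition, seeded at 500 per well onto compound-containing plates.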
Potency means the concentration at half of the fitted maximal effect.

With `O=P1(N(CCCl)CCCl)NCCCO1` (stereo unspecified) the Potency was “inactive”.
For `CCCN(CCC)c1c([N+](=O)[O-])cc(S(N)(=O)=O)cc1[N+](=O)[O-]`, the Potency was 21.7 µM (active).
With `CCC1(c2ccccc2)CCC(=O)NC1=O` (stereo unspecified) the Potency was 13.3 µM (active).
For `C[C@@H]1O[C@@H](O[C@H]2C[C@@H](O)[C@]3(CO)[C@H]4[C@H](O)C[C@]5(C)[C@@H](C6=CC(=O)OC6)CC[C@]5(O)[C@@H]4CC[C@]3(O)C2)[C@H](O)[C@H](O)[C@H]1O`, the Potency was 84.1 nM (active) and 63.2 nM (active) and 33.2 nM (active).

In order of falling “viability, % of control” value:
1. C[C@@H]1CN(C2CCC(C#N)(c3ccc(F)cc3)CC2)CC[C@]1(C(=O)O)c1ccccc1 (stereo partly specified)  103%
2. COC(=O)[C@@H](N)CCCN/C(N)=N/[N+](=O)[O-]  100%
3. CCS(=O)(=O)C(C)(C)S(=O)(=O)CC  100%
4. COc1ccccc1N1CCNCC1  94%
5. CN1[C@@H]2CC[C@H]1CC(OC(=O)c1cc(Cl)cc(Cl)c1)C2 (stereo partly specified)  92.4%
6. CCN(CC)CCOC(=O)C(O)(c1ccccc1)c1ccccc1  91.9%
7. CC(CC(C(N)=O)(c1ccccc1)c1ccccc1)N(C)C (stereo unspecified)  90%
8. C=CCN1CC[C@]23c4c5ccc(O)c4O[C@H]2C(=O)CC[C@@]3(O)[C@H]1C5  86.8%
9. C[C@@H](C1CC[C@@]2(O)C3=CC(=O)[C@@H]4C[C@@H](O)[C@@H](O)C[C@]4(C)[C@H]3CC[C@]12C)[C@H](O)CCC(C)(C)O (stereo partly specified)  80.4%
10. CC1OC(C)OC(C)O1 (stereo unspecified)  78.8%
11. C[C@H]1C(=O)O[C@@H]2CCN3CC=C(COC(=O)[C@](C)(O)[C@]1(C)O)[C@H]23  74.3%
12. CC(C)NCC(O)c1ccc([N+](=O)[O-])cc1 (stereo unspecified)  72.6%
